Measurements published in PubChem BioAssay (NCI).
This is part of a sample that, as a whole, favours compounds with a hit. Of some 83,000 tested, about 20% had one in any assay.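 Plates (96-well) were seeded with cells, treated with compound at one concentration, and incubated for 48 hours before percent growth was determined.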 Values without a mark were called inactive. Activity calls are given as the source filed them. How the source made its calls: active means growth percent below 10; inactive means the rest.

Experiments:
Assay in all cases: NCI-60 one-dose screen, 48 h (100 = growth as untreated, 0 = no growth, -100 = all killed)
Conditions in all cases: 10 µM unless noted
NCI-H23 lung = tested on: NCI-H23 lung
NCI-H226 lung = tested on: NCI-H226 lung
NCI-H322M lung = tested on: NCI-H322M lung
HOP-62 NSCLC = tested on: HOP-62 NSCLC
NCI-H460 lung = tested on: NCI-H460 lung
HOP-92 NSCLC = tested on: HOP-92 NSCLC
NCI-H522 lung = tested on: NCI-H522 lung
A549/ATCC NSCLC = tested on: A549/ATCC NSCLC
786-0 renal = tested on: 786-0 renal
COLO 205 colon = tested on: COLO 205 colon
DU-145 prostate = tested on: DU-145 prostate
K-562 leukemia = tested on: K-562 leukemia
MALME-3M melanoma = tested on: MALME-3M melanoma
MDA-MB-231 breast = tested on: MDA-MB-231 breast
SF-268 CNS = tested on: SF-268 CNS
SF-539 CNS = tested on: SF-539 CNS
UACC-257 melanoma = tested on: UACC-257 melanoma
M14 melanoma = tested on: M14 melanoma
SF-295 CNS = tested on: SF-295 CNS
RXF 393 renal = tested on: RXF 393 renal

SMILES | growth (NCI-H23 lung) | growth (NCI-H226 lung) | growth (NCI-H322M lung) | growth (HOP-62 NSCLC) | growth (NCI-H460 lung) | growth (HOP-92 NSCLC) | growth (NCI-H522 lung) | growth (A549/ATCC NSCLC) | growth (786-0 renal) | growth (COLO 205 colon) | growth (DU-145 prostate) | growth (K-562 leukemia) | growth (MALME-3M melanoma) | growth (MDA-MB-231 breast) | growth (SF-268 CNS) | growth (SF-539 CNS) | growth (UACC-257 melanoma) | growth (M14 melanoma) | growth (SF-295 CNS) | growth (RXF 393 renal)
Cc1csc2ccc(Cl)cc12 | 97.8% | 104% | 101% | 96.6% | 106% | 104% | 89% | 109% | 105% | 105% | 110% | 106% | 97.7% | 97% | 108% | 96.8% | 102% | 101% |  | 
CNC(=S)N/N=C/CSC/C=N/NC(=S)NC | 85.2% | 104% | 106% | 90.5% | 70.5% | 101% | 18.7% | 62.8% | 96.1% | 39.1% | 88.5% | 15.8% | 72% | 83.4% | 102% | 105% | 67.7% | 92.5% | 108% | 
COc1cccc(-n2cc(-c3nc(Nc4cc(C)[nH]n4)c4ccccc4n3)nn2)c1 | 61.1% | 49.9% | 52.2% | 50.2% | 44.9% | 35.8% | 9.97% (active) | 35.9% | 51.4% | 85.8% | 66.4% | 27% | 42.9% | 63.4% | 64.1% | 52.9% | 83.4% | 54.1% | 37.7% | 
Cc1cc(Nc2nc(N3CCOCC3)nc3ccccc23)n[nH]1 | 80.5% | 57.7% | 65.8% | 78% | 68.9% | 60.7% | 40.2% | 53.3% | 49.9% | 65.4% | 75.2% | 56.3% | 66.4% | 84.9% | 63.8% |  | 76% | 45.8% | 73.4% | 
Cc1cc(Nc2nc(N3CCN(C)CC3)nc3ccccc23)n[nH]1 | 91.6% | 81.6% | 86.4% | 81.4% | 69.6% | 59.8% | 41.2% | 65.2% | 59.8% | 58% | 88% | 57% | 69% | 83.2% | 67% | 76.3% | 82.9% | 50.8% | 74.4% | 
CC(=O)/C(=C/c1cccc(Cl)c1)C(=O)c1ccccc1 | 90.2% | 84.1% | 100% | 95.7% | 102% | 88.7% | 56.6% | 82.6% | 93.2% | 107% | 92.2% |  | 85.5% | 84.8% | 79.2% | 105% | 72.3% | 73.1% | 96.1% | 93.1%
CCOC(=O)C(CC)n1c(=O)c2cc(OC)c(OC)cc2c2cnc3[nH]ccc3c21 (stereo not drawn) | 66% | 49.4% | 71% | 73.8% | 72.4% | 42.5% | 79.3% | 76.1% | 80.9% | 86% | 78.5% |  | 98.9% | 70.5% | 67.4% | 66.3% | 97.5% | 88.5% | 65% | 34.5%
CN(C)CCOc1ccc(-c2nc3ccc(-c4nc5ccc(N6CCN(C)CC6)cc5[nH]4)cc3[nH]2)cc1 | 76.9% | 28.7% | 77.8% | 69.9% | 56% | 61.7% | 59.9% | 64.4% | 86.4% | 44.5% | 82.4% |  | 24.1% | 73.4% | 65.8% | 49.8% | 41.2% | 51.3% | 54.6% | 48.3%
CC(=O)OCC1OC(OC2=C(CC=C(Cl)Cl)C(=O)c3ccccc3C2=O)C(OC(C)=O)C(OC(C)=O)C1OC(C)=O (stereo not drawn) | 105% | 85% | 102% | 92.7% | 95.1% | -9.2% (active) | 3.88% (active) | 102% | 102% | 97.6% | 104% | -12.5% (active) | 51.6% | 69.5% | 88.8% | 90.5% | 94% | 110% |  | 
